Screening results (PubChem)
This is a sample that favours compounds with a hit; in the whole collection about 3.2% have one here.
Kir21 inh: Kir2.1 (mouse) channel inhibition. B-score at 10 µM. 310,000 compounds, 0.85% hits. AID 1672. P35561. HEK293-Kir2.1, FluxOR thallium flux fluorescence; hits give low values;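 active = fluorescence ratio B-score at or below minus 3 SD of library scores, with starting-brightness B-score within 2 SD, cut at about -4.2 in these data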;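 note: channel flux triggered by added potassium and thallium sulfate stimulus; B-score of peak minus minimum fluorescence over baseline after thallium stimulus; more negative B-score means stronger Kir2.1 block with less thallium influx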
ANO1 activ: activators or potentiators of mouse TMEM16A chloride channel | HEK293 TMEM16A/YFP-H148Q/I152L, iodide quench fluorescence; hits give low values | B-score at 10 µM | Q8BHY3 | AID 623877 | 340,000 compounds, 0.3% hits;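 active = fluorescence-ratio B-score plate-corrected deviation score at least 3 library SD below zero, with starting fluorescence score within 5 deviations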;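 note: channel opened by trigger with iodide after compound preincubation; score built on the fluorescence ratio of max minus min over baseline; more negative score means more quench and so TMEM16A activation or potentiation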
CHT PAM: human CHT allosteric activation. Q9GZV3. CHT-expressing cells, membrane potential dye, choline EC20; hits give high values; LV-AA mutant CHT in HEK293 cells. B-score at 10 µM. 310,000 compounds, 0.49% hits;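 active = initial fluorescence not abnormally high and integrated response B-score, plate-corrected, over 3 SD above library mean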
Rce1 inh: inhibitors of yeast Ras-converting enzyme; AID 2563; calls only; Q03530; 290,000 compounds, 0.27% hits; yeast membranes, quenched prenylated peptide cleavage fluorescence;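 active = fall in fluorescence gain of 50% or more versus controls, with final raw signal at or below 3038400; inconclusive = same 50% fall but final raw signal above 3038400; inactive = fall in fluorescence gain under 50%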;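 note: plate controls were neutral control wells for no effect and wells lacking membranes for full effect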
Target sequence (Q03530 whole entry, looked up): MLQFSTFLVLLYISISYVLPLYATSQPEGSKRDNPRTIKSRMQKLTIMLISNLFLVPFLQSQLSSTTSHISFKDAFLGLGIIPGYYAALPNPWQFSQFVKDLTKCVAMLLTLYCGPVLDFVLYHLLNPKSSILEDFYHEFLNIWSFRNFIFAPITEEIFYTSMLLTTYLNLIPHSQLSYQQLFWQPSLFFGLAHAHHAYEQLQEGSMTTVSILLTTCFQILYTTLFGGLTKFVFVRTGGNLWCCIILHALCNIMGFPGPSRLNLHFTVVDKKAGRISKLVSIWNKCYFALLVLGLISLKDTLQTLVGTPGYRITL
TMEM16A inh: mouse TMEM16A channel inhibition, primary screen. HEK293 TMEM16A/YFP iodide influx fluorescence, ionomycin. normalized B-score (activity score, 25-100; higher = stronger inhibition) at 10 µM. 310,000 compounds, 1.2% hits. AID 588511;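 active = ratio plate-corrected score three or more library SD toward inhibition, starting fluorescence score within five deviations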;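 note: score derived from kinetic fluorescence span divided by baseline fluorescence per well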
CHT inh: inhibits the human high affinity choline transporter; Q9GZV3; CHT-expressing cells, membrane potential dye, choline response; hits give low values; B-score at 10 µM; 310,000 compounds, 0.86% hits;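 active = B-score over 3 SD under the library average, and starting fluorescence ratio not unusually high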;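 note: choline stimulus applied at its EC90 after an EC20 pre-addition; B-score computed on integrated fluorescence ratio after choline addition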
TMEM16A reconf: TMEM16A (mouse) chloride channel inhibition, re-confirmation | inhibition, % at 10 µM | shares compounds with TMEM16A inh | HEK293 TMEM16A/YFP-H148Q, iodide quench fluorescence; ionomycin added to raise cell calcium | 2,300 compounds, 39% hits;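 active = mean duplicate percent inhibition, scaled so buffer wells are 0 and the reference blocker 100, over three buffer SD above buffer mean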
HEK293 Ca mobil: counter-screen for TMEM16A inhibitors: effect on calcium mobilization | shares compounds with TMEM16A inh | TMEM16A/YFP HEK293, Fluo4 calcium mobilization | calcium response (% of ionomycin), % at 10 µM | 2,300 compounds, 2% hits;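 active = duplicate-averaged calcium signal over 20% of the ionomycin maximum, relative to buffer baseline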;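 note: each well's signal is peak minus trough fluorescence divided by its pre-addition baseline; 0% = buffer wells and 100% = ionomycin wells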
Parental YFP cnt: acts in parental YFP-HEK293 cells lacking TMEM16A, counter-screen. shares compounds with TMEM16A inh. iodide YFP quench, ionomycin. YFP ratio F(max-min)/F0 at 10 µM. 2,300 tested, under 10 active. AID 652233;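 active = yellow fluorescent protein signal ratio exceeding the buffer control mean by over 5 SD of those controls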;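 note: ratio is mean of duplicate wells from kinetic YFP trace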
ClC-1 rat inh: blocks the rat ClC-1 voltage-dependent chloride channel | CHO ClC-1-YFP, iodide influx fluorescence quench; iodide control reads 0, buffer control 100 | ratio percent, % at 10 µM | shares compounds with TMEM16A inh | 2,300 tested, under 10 active;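 active = duplicate-mean ratio percent above the mean of iodide-only control wells, which defines zero, plus 5 of their SD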;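 note: higher percent means stronger block of ClC-1 iodide influx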
An asterisk follows results filed as active; i = inactive; ? = inconclusive; · = no result given.

SMILES	Kir21 inh	ANO1 activ	CHT PAM	Rce1 inh	TMEM16A inh	CHT inh	TMEM16A reconf	HEK293 Ca mobil	Parental YFP cnt	ClC-1 rat inh
O=C1c2ccccc2C(=O)N1C(CO)C(O)c1ccc([N+](=O)[O-])cc1 (configuration not stated)	1.66	i	i	i	i	i	·	·	·	·
O=C1NN(c2ccccc2)C(=O)/C1=C\c1cccc(OC(=O)c2cccs2)c1	0.12	i	i	i	i	i	·	·	·	·
N#Cc1c(C#N)c(SSc2c(C#N)c(C#N)c(N)n2-c2ccccc2)n(-c2ccccc2)c1N	·	i	·	·	·	·	·	·	·	·
C[C@H](NC(=O)c1ccccc1Cl)C(=O)OC(C(=O)Nc1cc(C(F)(F)F)ccc1Cl)c1ccccc1 (some centres not stated)	0.44	i	i	i	25*	i	i	i	-1.37	-5.5
Cc1ccc(OCC(=O)NNC(=O)C2CCCO2)c(C)c1 (configuration not stated)	-0.64	i	i	i	i	i	·	·	·	·
Cc1nc2ccccc2n1CC(O)COc1ccccc1Cl (configuration not stated)	0.45	i	i	i	25*	i	i	i	-0.993	-13.0
CCOCCCN(C)C1CCN(C(=O)c2oc3ccccc3c2NC(=O)Cc2ccc([N+](=O)[O-])cc2)CC1	0.06	i	i	i	i	i	·	·	·	·
Cc1ccccc1N=C(NOCc1ccc(Cl)cc1Cl)c1nonc1N	1.47	i	i	i	i	i	·	·	·	·
CCN(CC)S(=O)(=O)c1cccc(C(=O)Nc2ccc(C#N)cc2)c1	0.71	i	i	i	100*	i	i	i	-1.14	-20.5
CC(C)(C)C(=O)CN1C2=NCCCN2c2ccccc21	-2.58	i	i	i	i	i	·	·	·	·
CCCn1nnc(NC(=O)COc2ccc(Cl)cc2)n1	0.14	i	i	i	i	i	·	·	·	·
C#Cc1ccc2c(c1)COc1c3ccccc3nn1-2	0.05	i	i	i	i	i	·	·	·	·
CCOC(=O)c1c(-c2ccc(C)cc2)csc1NC(=O)c1ccc(N2C(=O)CCC2=O)cc1	-1.2	i	i	i	i	i	·	·	·	·
CN(C(=O)c1ccnn1C)C1CCCN(Cc2ccccc2F)C1 (configuration not stated)	1.37	i	i	i	i	i	·	·	·	·
CNC[C@@H](CC1CCCCC1)NC[C@H](CC(C)C)NCCc1cccc(C(F)(F)F)c1	-8.85*	i	i	i	25*	i	i	i	-1.1	-1.0
COC(=O)c1ccc(Cn2cc([N+](=O)[O-])cn2)cc1	-0.12	i	i	i	i	i	·	·	·	·
O=C(Nc1ccccc1)Nc1cccc(C(F)(F)F)c1	0.38	i	i	i	i	i	·	·	·	·
Cc1cc(C(=O)NCC(=O)OCC(=O)Nc2ccc(OC(F)F)cc2)ccc1[N+](=O)[O-]	0.28	i	i	i	25*	i	i	i	-1.24	-1.5
O=C(NCC1CCCO1)c1ccccc1NS(=O)(=O)c1ccc(F)cc1 (configuration not stated)	·	i	·	·	·	·	·	·	·	·
COC(=O)CCCNC(=O)c1ccc(OC2CCN(CCc3ccccc3)CC2)cc1	0.38	i	i	i	i	i	·	·	·	·
O=C(/C=C/c1ccc(Cl)cc1)NC(=S)NN1CCCCC1c1cccnc1 (configuration not stated)	-0.66	·	i	i	i	i	·	·	·	·
CCOC(=O)c1cc(NC(=O)Nc2ccc(OC)c(OC)c2)c(C)nc1C	1.35	i	i	i	100*	i	i	i	-1.16	-11.5
O=S(=O)(Nc1nnc(-c2ccccc2)s1)c1ccc(Cl)cc1	-1.06	i	i	i	100*	i	38.0%*	i	-0.902	-18.5
Cc1ccc(-n2nnnc2SCc2nnc(-c3ccccc3Br)o2)c(C)c1	-1.87	i	i	i	100*	i	i	i	-1.06	-13.5
COCc1nnc(NS(=O)(=O)c2ccc(Cl)cc2)s1	0.32	i	·	i	·	·	·	·	·	·
SMILES	Kir21 inh	ANO1 activ	CHT PAM	Rce1 inh	TMEM16A inh	CHT inh	TMEM16A reconf	HEK293 Ca mobil	Parental YFP cnt	ClC-1 rat inh
CC(Oc1ccc(C#N)cc1)C(=O)N1CC=C(c2ccccc2)CC1 (configuration not stated)	·	i	·	·	·	·	·	·	·	·
Cc1nnc(SCC(=O)Nc2nc(-c3ccccc3)cs2)n1N	-0.01	i	i	i	100*	i	i	i	-1	-10.0
CCN(CC)c1ccc(C2NC(=O)c3ccccc3N2)cc1 (configuration not stated)	·	i	·	·	·	·	·	·	·	·
CCOC(=O)c1c(C)n(C)c2ccc(OCC(O)Cn3c(C)nc4ccccc43)cc12 (configuration not stated)	0.77	i	i	i	100*	i	i	i	-1.07	-10.0
Cc1ccc(CNn2cnnc2SCc2ccc(F)cc2)cc1	-2.35	i	i	i	100*	i	i	i	-1.33	4.5
COc1ccc(/C=C2\SC(=S)N(NS(=O)(=O)c3ccc(C)cc3)C2=O)c(OC)c1	0.63	i	i	i	25*	i	23.0%*	i	-0.993	-14.5
Cc1ccc(NS(=O)(=O)c2cc(C(=O)NCCSc3ccc(C)cc3)ccc2C)cc1	-0.29	i	i	i	i	i	·	·	·	·
COc1cccc(NC(=O)C2CCN(Cc3cnn(-c4ccccc4)c3-n3cccc3)CC2)c1	-1.58	i	i	i	25*	i	i	i	-1.38	-9.0
COc1cc(CNc2ccc3[nH]c(=O)[nH]c3c2)cc(Br)c1OCc1ccc(F)cc1	1.64	i	i	i	i	i	·	·	·	·
Cc1cccc(OCc2nnc(N)s2)c1	2.16	i	i	i	i	i	·	·	·	·
COC(=O)c1ccccc1NC(=O)CNc1ccc(F)c(S(=O)(=O)N2CCOCC2)c1	·	i	·	·	·	·	·	·	·	·
CCN(CC)S(=O)(=O)c1ccc(NC(=O)c2ccc(N(C)S(C)(=O)=O)cc2)cc1	0.9	i	i	i	100*	i	19.5%*	i	-1.04	-13.0
CCN(Cc1ccccc1)C(=O)COC(=O)c1cc(S(=O)(=O)Nc2ccccc2OC)ccc1O	·	i	·	·	·	·	·	·	·	·
